High-throughput results as filed in PubChem.
DENV2 CPE – DENV2-induced cell death inhibition; CPE inhibition, % at 9.99 µM; 1.7% of 350,000 active; DENV2-infected cells, cytopathic effect rescue, plate reader; in the data active means CPE inhibition above about 20%, passing the limit was not always enough; inconclusive means no clear call, values can overlap the other calls; tested in BHK-21 cells;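 further: 0% = median of neutral control wells and 100% = median of positive control wells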
FGF22 binding – FGF22 (human) thermal shift binding | activity (Tm shift, normalised), % at 9.99 µM | recombinant FGF22 thermal shift, SYPRO orange fluorescence; percent of sucrose octasulfate shift, DMSO zero | 1.5% of 340,000 active | AID 651658;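 active means mean Tm shift, scaled 0 neutral to 100 positive control, at about 1.3% or above, every replicate too, limit read from the data; inconclusive means no clear call, values can overlap the other calls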
Target sequence (Q9HCT0 whole entry, looked up): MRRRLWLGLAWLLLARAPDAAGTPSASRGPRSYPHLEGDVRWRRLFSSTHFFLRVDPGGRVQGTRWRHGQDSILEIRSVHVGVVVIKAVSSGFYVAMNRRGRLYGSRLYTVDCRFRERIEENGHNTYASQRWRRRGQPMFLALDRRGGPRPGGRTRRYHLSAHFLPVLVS
AF4-AF9 inh – MLL-AF4/AF9 protein interaction inhibition; P42568; AlphaScreen, biotin-AF4 peptide binding to FLAG-AF9; inhibition, % at 10 µM; 0.47% of 350,000 active;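 active means every replicate reaching a set inhibition limit, whatever the replicate mean, cut at about 25% in these data; inconclusive means mean inhibition reaches that limit but some replicates miss it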;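 further: 0% = plate neutral control median and 100% = total signal loss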
RAD52 inh – blocks human RAD52 DNA annealing. P43351. 0.46% of 360,000 active. inhibition, % at 18.7 µM. recombinant RAD52 DNA annealing, FRET fluorescence;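 active means every replicate showing at least 50% inhibition; inconclusive means mean inhibition at least 50% but not in every replicate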
Target sequence (P43351 whole entry, looked up): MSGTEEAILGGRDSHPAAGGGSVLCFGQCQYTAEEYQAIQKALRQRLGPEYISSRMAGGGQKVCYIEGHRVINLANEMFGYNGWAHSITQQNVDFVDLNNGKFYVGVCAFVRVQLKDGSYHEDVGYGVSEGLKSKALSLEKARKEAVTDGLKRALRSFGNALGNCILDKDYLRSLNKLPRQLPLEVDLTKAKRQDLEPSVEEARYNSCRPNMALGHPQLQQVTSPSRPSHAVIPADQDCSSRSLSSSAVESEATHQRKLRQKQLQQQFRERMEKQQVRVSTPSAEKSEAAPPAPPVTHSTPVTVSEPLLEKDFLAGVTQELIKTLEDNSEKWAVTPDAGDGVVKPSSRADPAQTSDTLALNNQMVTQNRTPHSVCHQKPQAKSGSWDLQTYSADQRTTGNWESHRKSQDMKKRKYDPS
ERAP1 inh – inhibitors of human ERAP1 aminopeptidase; Q9NZ08; recombinant ERAP1, Leu-AMC fluorescence, 60 min; inhibition, % at 10.7 µM; 0.15% of 340,000 active; AID 652197;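 active means mean replicate inhibition of at least 30%, or all replicates individually reaching that 30% level; inactive means mean below 30% and not every replicate reaching it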;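 further: 0% = neutral control wells and 100% = L-leucinethiol positive control wells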
An asterisk follows results filed as active; ? = inconclusive; · = no result given; ! = not active in a repeat. A selection: hits, their analogues and other compounds. The true share with any hit is near 4%.

SMILES	DENV2 CPE	FGF22 binding	AF4-AF9 inh	RAD52 inh	ERAP1 inh
COCCOC(=O)C1=C(C)NC(=S)NC1c1cccs1 (centres undefined)	4	43*	-14	-20	1
COc1ccc(C(=O)CSc2ccccc2C(=O)O)cc1	-5	44*	-6	-8	-16
O=C(c1ccccc1)N1CC[C@H]2[C@H](CO)Nc3ccc(C#Cc4ccccc4F)cc3[C@H]21	32*	·	2	-17	-3
CO[C@@H]1CN(C)C(=O)c2cc(NC(=O)c3ccccc3F)ccc2OC[C@H](C)N(CC2CCOCC2)C[C@@H]1C	-3	0	2	-1	0
C1=CCN(c2nc(N3CCOCC3)nc(N3CCCc4ccccc43)n2)CC1	1	44*	-5	-7	1
C[C@H](CO)N1C[C@H](C)[C@H](CN(C)Cc2ccc(C(F)(F)F)cc2)Oc2ccc(NC(=O)Nc3ccc(C(F)(F)F)cc3)cc2CC1=O	63*	0	2	-12	1
CCOC(=O)N1CCC(NC(=O)c2ccc(Cl)cc2)CC1	2	0	-2	0	4
CN(C)C(CNC(=O)c1ccco1)c1cccs1 (centres undefined)	?	0	-18	-4	-1
O=C(CSc1nc2ccccc2c(=O)n1-c1ccccc1F)NC1CC1	22*	0	-1	4	-6
CN1CCN(C(=O)c2ccc(-n3cccn3)nc2)CC1	-8	43*	-2	1	-6
COc1ccc(NC(=O)N(C)C[C@@H]2Oc3ccc(NS(=O)(=O)c4ccccc4)cc3CC(=O)N([C@H](C)CO)C[C@H]2C)cc1	4	-1	1	16	-4
Cc1ccc(S(=O)(=O)/N=S(/c2ccccc2)C(C)C)cc1 (centres undefined)	13	0	-3	-10	46*
CCC(=O)N(C)C[C@@H]1Oc2ncc(C#Cc3ccncc3)cc2C(=O)N([C@@H](C)CO)C[C@@H]1C	-2	0	-14	-14	36*
CN(C(=O)COC(=O)c1cccc(F)c1)c1ccccc1	15	0	-3	-8	-9
COc1ccc(/C=N/NC(=O)CNS(=O)(=O)c2ccc(C)cc2)cc1	-2	42	-2	-21	2
COc1ccccc1C#Cc1ccc2c(c1)[C@H]1NCC[C@H]1[C@@H](CO)N2	-6	·	18	54*	-2
O=C(NCCNC(=O)c1cc(F)cc(F)c1)c1cc(F)cc(F)c1	30*	0	-2	-18	3
C[C@H](CO)N1C[C@H](C)[C@H](CN(C)Cc2ccccc2)Oc2ccc(NC(=O)Nc3ccc4c(c3)OCO4)cc2CC1=O	-8	·	2	-1	·
COc1ccc(COCC23N=C4SCc5ccccc5C(=O)N4[C@H](c4ccccc4O2)[C@H]3CO[Si](C)(C)C(C)(C)C)cc1	28*	0	-4	15	4
c1cc(-c2ccc(C3[C@H]4CNC[C@@H]3N4CC3CCCCC3)cc2)ccn1 (some centres undefined)	46*!	0	29*	-14	-6
COc1ccc(NC(=O)N2C[C@@H]3N[C@H](C2)[C@@H]3c2ccc(-c3ccc(OC)cc3)cc2)cc1	8	·	3	68*	-2
Cc1ccc(OCc2ccc(Br)cc2)c([N+](=O)[O-])n1	-10	45*	0	-8	-3
COc1cc(NC(=S)N2CCN(C(=O)C3CCCO3)CC2)c(OC)cc1Cl (centres undefined)	1	44*	-3	-14	-5
C[C@H](CO)N1C[C@H](C)[C@H](CN(C)CC2CC2)Oc2c(cccc2N(C)C)C1=O	44*	0	-3	10	4
C[C@@H]1CCCCO[C@H](CN(C)C(=O)Nc2ccc3c(c2)OCO3)[C@H](C)CN([C@H](C)CO)C(=O)c2cc(NS(=O)(=O)c3cn(C)cn3)ccc2O1	-5	0	-3	4	0
SMILES	DENV2 CPE	FGF22 binding	AF4-AF9 inh	RAD52 inh	ERAP1 inh
C[C@@H]1CN([C@H](C)CO)C(=O)c2cc(NC(=O)c3ccncc3)ccc2O[C@@H](C)CCCCO[C@H]1CN(C)Cc1ccc(Cl)c(Cl)c1	85*	0	6	13	-2
Cn1cnc(S(=O)(=O)N2CCCCN3[C@@H](CO)[C@@H](c4ccc(C#CC5CC5)cc4)[C@@H]3C2)c1	1	0	3	16	5
C[C@@H]1CN([C@H](C)CO)S(=O)(=O)c2ccc(-c3ccc(C(=O)N(C)C)cc3)cc2O[C@H]1CN(C)C(=O)Nc1ccccc1F	4	0	0	2	3
C[C@@H]1CN([C@H](C)CO)C(=O)c2cc(-c3cccnc3)cnc2O[C@H]1CN(C)Cc1ccc(-c2ccccc2)cc1	-5	0	17	14	0
CN(C)C(CNC(=O)c1c(F)cccc1Cl)c1ccco1 (centres undefined)	21*	42	-1	-4	-5
O=[N+]([O-])c1ccc(N2CCN(C(=S)NCc3ccc(Cl)cc3)CC2)cc1	-1	0	34*	-19	1
COc1ccc2c3c([nH]c2c1)[C@@H](CO)NCC31CCN(Cc2ccc(F)cc2)CC1	24*	·	·	72*	·
COc1ccccc1NC(=O)N1C[C@H](O)COC[C@@H]2O[C@H](CC(=O)NCCc3ccccc3)CC[C@H]21	-7	0	-12	15	-2
Cc1cc(-c2ccccc2)n2ncc(-c3ccccc3)c2n1	-6	0	-5	-13	0
COc1ccc(S(=O)(=O)Nc2ccc3c(c2)CC(=O)N([C@H](C)CO)C[C@H](C)[C@@H](CN(C)C(=O)NC2CCCCC2)O3)cc1	3	0	1	3	-2
COc1ccc(CC2(CO)CCN(Cc3ccc4nsnc4c3)CC2)cc1	4	43*	3	-10	-2
COc1ccc(NC(=O)N(C)C[C@@H]2OCCCC[C@@H](C)Oc3ccc(NC(=O)CCCN(C)C)cc3C(=O)N([C@@H](C)CO)C[C@H]2C)cc1	67*	0	0	-34	1
Cc1noc(C)c1NC(=O)Nc1ccc2c(c1)CC(=O)N([C@H](C)CO)C[C@H](C)[C@@H](CN(C)Cc1ccc(C(F)(F)F)cc1)O2	-4	0	2	-6	4
